# VACV Venus inh – inhibitors of vaccinia virus (Venus reporter) | Potency, µM (titrated, usually from 36.5 µM), for the others: at the highest dose activity change, negative = inhibition, hits mostly inhibitors | actives 0.46% (n = 330,000) | Vaccinia virus Venus reporter expression, fluorescence; calls by dose curve; tested in A549 cells; also: nearly all actives have a fitted effect of over 30% in size
# LASV entry inh – inhibitors of Lassa virus binding or cell entry | Lassa virus pseudotype entry inhibition, cell reporter | Potency, µM (series often up to 37.9 µM), for the others: at the top dose activity change, negative = inhibition, hits mostly inhibitors | actives 1.2% (n = 300,000); calls by dose curve; tested in HEK293 cells; also: nearly all actives have a fitted effect of over 50% in size
# Vaccinia mCherry – inhibitors of vaccinia virus infection (mCherry reporter signal). Vaccinia virus mCherry reporter infection, fluorescence. Potency, µM (series often up to 36.5 µM), for inactives: top-dose activity change, negative = inhibition, most hits filed as inhibitors. actives 0.63% (n = 310,000). AID 720579; calls by dose curve; tested in A549 cells; also: nearly all actives have a fitted effect of over 35% in size
# Marburg entry inh – inhibitors of Marburg virus binding or cell entry. Marburg virus pseudotyped entry inhibition, cell reporter. Potency, µM (series often up to 37.8 µM), for inactives: at the highest dose activity change, negative = inhibition, hits mostly inhibitors. actives 1.8% (n = 300,000); calls by dose curve; tested in HEK293 cells
# Starred values were filed as active, the others as inactive; i = inactive; ? = inconclusive; . = not tested or not shown; [ ] = remark or other dose. Sampled rows, rich in hits. Any-hit rate of the full collection: about 2.5%. % is scaled to controls: 0 for no effect and ±100 for the full control effect; potency is read from the fitted curve at half-maximal effect.
SMILES,VACV Venus inh,LASV entry inh,Vaccinia mCherry,Marburg entry inh
CS(=O)(=O)c1cc([N+](=O)[O-])c(Sc2nc3ccccc3[nH]2)c([N+](=O)[O-])c1,.,19.6%,.,13µM*
COc1ccc2cc(CN(C(=O)Nc3ccccc3OC)C3CCCC3)c(=O)[nH]c2c1,-12.6%,?,-26.9%,8.91µM*
Cn1ccnc1C1CCCCN1C(=O)CN1Cc2ccccc2OC(c2ccccc2F)C1 (stereo not given),-6.7%,.,-14.6%,.
Cn1c(=O)[nH]c(=O)c2c1nc(Sc1nc3ccccc3s1)n2Cc1ccccc1,3.98µM*,-5.6%,.,?
COc1cccc2sc(N3CCN(C(=O)c4ccc([N+](=O)[O-])o4)CC3)nc12,12.6µM*,?,8.91µM*,-29.4%
Cc1cc(CC(C)CC(C)(C)C)n(O)c(=O)c1 (stereo not given),?,.,1µM*,.
O=C(N/N=C/c1ccccc1)c1ccco1,-9.5%,?,-15.2%,?
Cc1nc2ccccc2nc(C)c1=NOCc1cccc(F)c1,?,2.82µM*,i,?
COc1ccc(NS(=O)(=O)Cc2ccccc2)cc1OC,.,15.8%,.,0.6%
CCc1nc(SCC(=O)N2c3ccccc3CC2C)c2c(C)c(C)sc2n1 (stereo not given),32.6%,1.46µM*,?,0.92µM*
COc1cc(-c2cccc(Cl)c2)cc2c1OCCN(C(=O)CCn1ccc(C)n1)C2,-7.4%,.,-25.4%,.
COC(=O)N[C@@H](c1ccco1)[C@]1(C(C)=O)CCCC1=O,.,.,.,-30.8%[14.2 µM]
CC(=O)Nc1ccccc1-c1nc(CNC(=O)c2ccc(C)cc2)c(C)o1,-4.1%,.,-5.1%,.
Cc1cc2nc(-c3ccc(NC(=O)C(C)C)cc3)oc2cc1C,0.0%,-25.7%,-11.1%,?
Fc1ccc(-c2noc(-c3ccc4c(c3)CCO4)n2)cc1,-6.4%,10µM*,i,?
Cc1ccc(Nc2nc(NCc3ccco3)c3ccccc3n2)cc1,11.2µM*,2.82µM*,?,?
C/C(=N\Nc1nc(N2CCOCC2)nc(N2CCOCC2)n1)c1cccs1,-4.4%,-22.3%,-1.1%,-27.3%[46.1 µM]
c1cncc(-c2nc(NCCCN3CCOCC3)c3c4c(sc3n2)CCC4)c1,?,?,-16.8%,10µM*
CCOc1ccc2[nH]c3c(N4CCN(C(=O)c5ccco5)CC4)ncnc3c2c1,-24.1%,?,12.6µM*,?
Cc1ccc(C(=O)Nc2ccc(NC(=O)c3cccs3)cc2)cc1C,-6.6%,9.1%[46.1 µM],-5.8%,.
CSc1nnc(CCNC(=O)/C=C/c2cccc(F)c2)n1-c1ccc(F)cc1,-13.7%,.,i,.
CCCCCCC[n+]1ccc(C)c2ccccc21,-27.3%,.,?,.
COc1ccccc1-c1ccnc(-n2ncc(C(=O)NCCc3ccccn3)c2C)n1,-15.4%,.,?,.
CC(=O)Nc1ccc(C(=O)N/N=C/c2cc(Br)cc(Br)c2O)cc1,-8.0%,?,-17.9%,10µM*
CN(C)C=Nc1ncc2c3ccccc3n(CCN(C)C)c2c1C#N,-11.4%,-19.2%,.,11.2µM*
SMILES,VACV Venus inh,LASV entry inh,Vaccinia mCherry,Marburg entry inh
Nc1ccc(-c2cc(NC=O)c3ncc(-c4cccc(C(F)(F)F)c4)n3c2)cn1,11.2µM*,.,?,.
O=C(NCc1cccc(OC(F)(F)F)c1)c1cccc2c1C(=O)c1ccc(-c3ccc(F)cc3OCc3ccccc3)cc1S2(=O)=O,-7.5%,.,i,.
N=NC(=O)c1ccccc1Nc1c(O)[nH]c2ccccc12,?,6.31µM*,-7.0%,?
CCCCOCCCNCC(=O)Nc1ccc(S(N)(=O)=O)cc1,2.6%,-1.5%,-1.9%,8.3%[46.1 µM]
CC(C)CCn1c(O)c(N=Nc2ccccn2)c2ccccc21,-0.6%,?,-27.0%,-16.3%
CC(=O)c1ccc(NC(=O)c2noc3c2CCCCC3)cc1,.,.,.,-3.2%
CCN(CC)CCNC(=O)c1c(C)n(-c2ccccc2)c2cc(Br)c(OC)cc12,.,7.3µM*,.,?
CCOC(=O)c1cc(-c2ccc3c(c2)OCCO3)n[nH]1,?,?,-23.3%,5.62µM*

# Screening results (PubChem)
